Data from PubChem BioAssay (EPA / NIEHS).
Several values for one entry are separate records, joined by “and”; a condition that tells them apart may be missing. Equal entries are not always repeated. Results filed as inconclusive are left out. Some structures have more than one record in an assay (separate samples or runs), and their calls can disagree. Activity calls are given as the source filed them. How the source made its calls: active means hit-call score of the fitted dose curve at least 0.9, where 1 is the maximum; inconclusive means response in the unintended direction; inactive means score below 0.9.

What was measured:
[1] = ATG_XTT_Cytotoxicity: Cytotoxicity Assessment in the Attagene TRANS-FACTORIAL HepG2 Assay (AID 2283584);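 on AC50: XTT signal for cell number as viability in transfected HepG2 cells; cells exposed to compound for 24 h before reading; active means loss of viability signal versus DMSO baseline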
Summary of the method: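 24 h chemical exposure of reporter-transfected HepG2; XTT signal loss vs DMSO indicates cytotoxicity.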

[2] = TOX21_p53_BLA_p2_viability: Viability Assessment in the Tox21 HCT-116 p53 Agonism Beta-lactamase Assay, Phase 2 (AID 2283591);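 further: compound exposure lasted 16 h at 37 °C; actives lower the ATP signal meaning cytotoxicity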
Summary of the method: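 HCT-116 p53-bla cells (4000/well) rested 5 h at 37C, then received compounds in DMSO (217-fold dilution) for 16 h at 37C, 5% CO2. After the CCF4 read, CellTiter-Glo was added; ATP luminescence was read after 30 min at room temperature.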

[3] = biological target: Cellular tumor antigen p53 (Homo sapiens) (UniProt P04637); experiment: TOX21_p53_BLA_p2_ratio: Tox21 HCT-116 p53 Agonism Beta-lactamase Assay, Ratio, Phase 2 (AID 2283592)
Sequence of Cellular tumor antigen p53 (Homo sapiens) (P04637 whole entry, looked up): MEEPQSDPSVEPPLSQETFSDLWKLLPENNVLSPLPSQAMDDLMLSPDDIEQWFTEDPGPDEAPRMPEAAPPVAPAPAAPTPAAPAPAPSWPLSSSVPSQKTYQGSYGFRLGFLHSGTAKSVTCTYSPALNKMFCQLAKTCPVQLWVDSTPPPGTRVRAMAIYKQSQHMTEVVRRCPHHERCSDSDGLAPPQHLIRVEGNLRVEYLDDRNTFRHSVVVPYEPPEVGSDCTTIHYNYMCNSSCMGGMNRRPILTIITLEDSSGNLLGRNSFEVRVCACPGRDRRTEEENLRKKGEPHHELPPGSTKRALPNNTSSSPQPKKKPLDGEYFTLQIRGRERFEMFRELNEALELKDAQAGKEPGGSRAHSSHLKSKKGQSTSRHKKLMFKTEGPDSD
Summary of the method: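 DMSO-normalized, positive-direction endpoint derived from the 460 nm/530 nm FRET ratio in HCT116 p53 beta-lactamase reporter cells exposed 16 h at 37C and loaded with CCF4-AM for 2 h.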

[4] = TOX21_p53_BLA_p3_viability: Viability Assessment in the Tox21 HCT-116 p53 Agonism Beta-lactamase Assay, Phase 3 (AID 2283593);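 further: cells exposed to compound for 16 h before reading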
Summary of the method: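 HCT-116 cells (4000/well) rested 5 h at 37C, then got DMSO compounds by pin tool (217-fold dilution) for 16 h at 37C, 5% CO2. After the bla read, CellTiter-Glo was added and luminescence read at 30 min, room temperature.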

[5] = biological target: Cellular tumor antigen p53 (Homo sapiens) (UniProt P04637); experiment: TOX21_p53_BLA_p3_ratio: Tox21 HCT-116 p53 Agonism Beta-lactamase Assay, Ratio, Phase 3 (AID 2283596)
Summary of the method: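 Cells were seeded at 4000/well, rested 5 h at 37C, then dosed with DMSO compound solutions (217-fold dilution) for 16 h. CCF4-AM substrate was loaded for 2 h at room temperature, and the 460/530 nm emission ratio was fitted for gain of signal versus DMSO.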

[6] = TOX21_p53_BLA_p4_viability: Viability Assessment in the Tox21 HCT-116 p53 Agonism Beta-lactamase Assay, Phase 4 (AID 2283597);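 further: hits lower the luminescence signal meaning cytotoxicity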
Summary of the method: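 In this multiplexed secondary endpoint, HCT116 cells (4000 per well, compound at 5 h, 16 h treatment) received CellTiter-Glo after the beta-lactamase read. Luminescence after 30 min RT reflects ATP, and falling signal marks cytotoxicity.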

[7] = biological target: Cellular tumor antigen p53 (Homo sapiens) (UniProt P04637); experiment: TOX21_p53_BLA_p5_ratio: Tox21 HCT-116 p53 Agonism Beta-lactamase Assay, Ratio, Phase 5 (AID 2283599)
Summary of the method: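 HCT-116 cells carrying a p53-inducible beta-lactamase reporter were seeded at 4000 cells/well and dosed after 5 h with compound in DMSO (217-fold dilution). After 16 h at 37C, CCF4-AM substrate was added for 2 h, and the 460/530 nm emission ratio was scored as gain-of-signal versus DMSO.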

[8] = TOX21_p53_BLA_p5_viability: Viability Assessment in the Tox21 HCT-116 p53 Agonism Beta-lactamase Assay, Phase 5 (AID 2283600)
Summary of the method: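 Here cell health was gauged by ATP levels in wells holding 4000 cells, each treated 16 h with DMSO-delivered compounds at 217-fold dilution; reduced luminescence marked toxicity.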

[9] = biological target: Cellular tumor antigen p53 (Homo sapiens) (UniProt P04637); experiment: TOX21_p53_BLA_p4_ratio: Tox21 HCT-116 p53 Agonism Beta-lactamase Assay, Ratio, Phase 4 (AID 2283601)
Summary of the method: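 HCT116 cells carrying an inducible beta-lactamase reporter were plated at 4000 cells/well, rested 5 h, then exposed to compounds in DMSO (217-fold dilution) for 16 h at 37C. CCF4-AM substrate was loaded 2 h at room temperature; 460/530 nm emission ratio scored gain-of-signal versus DMSO.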

Measured: AC50

CC(=O)OC(C)C
inactive: all assays above

Cc1cccc(N(C)C(=S)Oc2ccc3ccccc3c2)c1
inactive: all assays above

CC(C)c1ccc2c(C(C)C)cc(C(C)C)c(S(=O)(=O)O)c2c1
active: [6] 89.7 µM
inactive: all other assays above

O=C1C(N(CO)C(=O)NCO)N(CO)C(=O)N1CO (centres undefined)
not listed: [6] | [7] | [9]
inactive: all other assays above

COc1ccc(C(Cl)=C(c2ccc(OC)cc2)c2ccc(OC)cc2)cc1
not listed: [7]
inactive: all other assays above

CC/C=C\CCOC(=O)CCCCC
not listed: [6] | [8]
inactive: all other assays above

C=C1C2CCC(C2)C1(C)C (centres undefined)
inactive: all assays above

Cc1cc(O)c(Cl)c(C)c1Cl
active: [2] 57 µM | [3] 73.9 µM | [4] 57.8 µM | [5] 85 µM | [6] 61.7 µM | [7] 77.1 µM | [8] 70.1 µM | [9] 74.9 µM
inactive: [1]

CC(=O)Oc1ccc(C(C)=O)cc1
not listed: [3] | [6]
inactive: all other assays above

COC(=O)c1c(C)cc(O)c(C)c1O
not listed: [4] | [5] | [7]
inactive: all other assays above

CC(C)CCCC(C)CC=O (centres undefined)
inactive: [1] | [2] | [3] | [6] | [8]

CCOC(=O)CC(C(C)=O)C(C)=O
inactive: [1] | [2] | [4] | [5] | [7]

O=c1c2ccccc2nnn1CCl
not listed: [3]
inactive: all other assays above

CCCCCC/C=C\CCCCCCCC(=O)O
inactive: [1] | [2] | [5] | [8] | [9]
active: [4] 76.5 µM

CN(C)CCCN(C)C
not listed: [4] | [6] | [7]
inactive: all other assays above

CC(C)CC(O)Cc1ccccc1 (centres undefined)
not listed: [4] | [8]
inactive: all other assays above

CCOC(=O)NNc1nncc2ccccc12
not listed: [4] | [6]
inactive: all other assays above

O=C(Oc1ccccc1)c1ccc2ccccc2c1O
not listed: [3]
inactive: all other assays above

[Cl][Bi]([Cl])([c]1ccccc1)([c]1ccccc1)[c]1ccccc1
active: [1] 7.84 µM | [2] 13.9 µM | [4] 71.4 µM | [5] 76.2 µM | [6] 11.2 µM | [7] 67.7 µM | [8] 58.1 µM | [9] 14.1 µM

CC(C)(C)c1ccc(OC(=O)c2ccccc2O)cc1
inactive: [1] | [2] | [3] | [6] | [9]

N[C@H]1C(O)O[C@H](CO)[C@H](O)[C@@H]1O (some centres undefined)
not listed: [3]
inactive: all other assays above

NC(CO)(CO)CO
not listed: [4] | [7]
inactive: all other assays above

FC(F)(F)C(=NOCC1OCCO1)c1ccc(Cl)cc1
not listed: [3] | [7]
inactive: all other assays above

O=c1[nH]c(=O)c2[nH]c(=O)[nH]c2[nH]1
inactive: [1] | [2] | [3] | [7] | [9]

O=C1C=CC(=O)O1
not listed: [4] | [5] | [6]
inactive: all other assays above

Cc1c(C)c([N+](=O)[O-])c(C(C)(C)C)c([N+](=O)[O-])c1C
inactive: [1] | [2] | [3] | [4] | [6]

CCOC(=O)CC
not listed: [5] | [6]
inactive: all other assays above

O=C1CCCCCCCCCCCCCCCO1
not listed: [3] | [6]
inactive: all other assays above

O=C(Nc1ccccc1)c1ccccc1O
not listed: [3]
inactive: all other assays above

CC(CC=O)c1ccccc1 (centres undefined)
not listed: [3] | [7] | [9]
inactive: all other assays above

O=C1CCCC1
not listed: [4] | [7]
inactive: all other assays above

Nc1ccc(N)c(Cl)c1
active: [5] 76.2 µM | [9] 72.1 µM
inactive: [1] | [2] | [4] | [6] | [8] | [9]

O=C(Cl)c1cc(C(=O)Cl)cc(C(=O)Cl)c1
not listed: [4] | [9]
inactive: all other assays above

CCC(Cc1ccccc1)(C(=O)c1ccc(N2CCOCC2)cc1)N(C)C (centres undefined)
not listed: [4] | [7]
inactive: all other assays above

CN(C)c1ccc(C(=N)c2ccc(N(C)C)cc2)cc1
active: [5] 13.2 µM and 6.84 µM | [7] 2.63 µM and 2.56 µM | [9] 936 nM and 1.49 µM
not listed: [3]
inactive: all other assays above

CC(C)=CCC/C(C)=C\C#N
not listed: [3] | [6]
inactive: all other assays above

O=C1CCCN1CCO
not listed: [4]
inactive: all other assays above

C=C(C)C(=O)OCC(C)C
not listed: [3] | [6] | [8]
inactive: all other assays above

O=C(OCC1CCC2OC2C1)C1CCC2OC2C1 (centres undefined)
not listed: [4] | [9]
inactive: all other assays above

COC(=O)c1ccc2cc(C(=O)OC)ccc2c1
not listed: [5]
inactive: all other assays above

CC(=O)c1ccc[nH]1
not listed: [4] | [8]
inactive: all other assays above

CC=CC(=O)N(CC)c1ccccc1C
not listed: [4] | [8]
inactive: all other assays above

CC(=O)OCC(=O)[C@@]12N=C(C)O[C@@H]1C[C@H]1[C@@H]3CCC4=CC(=O)C=C[C@]4(C)[C@H]3[C@@H](O)C[C@@]12C
not listed: [4] | [5] | [7]
inactive: all other assays above

N#[N+]c1ccc2c(S(=O)(=O)[O-])cccc2c1O
not listed: [4]
inactive: all other assays above

CN(C)c1ccc(N=Nc2ccccc2C(=O)O)cc1
inactive: [1] | [3] | [9]
active: [2] 75.8 µM | [4] 75 µM | [6] 68 µM | [8] 75.8 µM

O=S(=O)(O)CC(O)CCl (centres undefined)
not listed: [6] | [7] | [8]
inactive: all other assays above

OCCN(CCO)c1ccccc1
inactive: [1] | [2] | [4] | [8]

CC1=NC(C)OC1C (centres undefined)
not listed: [3] | [5] | [6]
inactive: all other assays above

CC(=O)c1ccc2c(c1)CCCC2
inactive: [1] | [2] | [4] | [5] | [9]

C=C[Si](C)(C)O[Si](C)(C)C=C
inactive: [1] | [2] | [5]

C(=CC=Nc1ccccc1)C=CNc1ccccc1
not listed: [2] | [9]
inactive: all other assays above
